Measured values reported in PubChem BioAssay AID1851 (National Center for Advancing Translational Sciences (NCATS), 2009).
About 5,100 (32%) of roughly 16,000 compounds were called active. Roughly 25% stayed inconclusive and do not appear here. This is one part of the list. Values without a mark were called inactive. The call rests on the fitted dose curve; in most records, active means well fitted curve in the direction sought with a large enough effect; inconclusive means small, poorly fitted or top-dose-only effect, or effect the other way; inactive means no such curve, though single readings can be large or run the other way.
On the % scale 0 is the no-effect control and ±100 the full control effect.

What follows are molecules tested against Cytochrome P450 3A4 (Homo sapiens) (UniProt P08684) (assay: Cytochrome panel assay with activity outcomes). Settings: recombinant CYP, pro-luciferin dealkylation, luminescence, p450-cyp3a4; series mostly up to 57.1 µM.
Chain of Cytochrome P450 3A4 (Homo sapiens) (P08684 whole entry, looked up): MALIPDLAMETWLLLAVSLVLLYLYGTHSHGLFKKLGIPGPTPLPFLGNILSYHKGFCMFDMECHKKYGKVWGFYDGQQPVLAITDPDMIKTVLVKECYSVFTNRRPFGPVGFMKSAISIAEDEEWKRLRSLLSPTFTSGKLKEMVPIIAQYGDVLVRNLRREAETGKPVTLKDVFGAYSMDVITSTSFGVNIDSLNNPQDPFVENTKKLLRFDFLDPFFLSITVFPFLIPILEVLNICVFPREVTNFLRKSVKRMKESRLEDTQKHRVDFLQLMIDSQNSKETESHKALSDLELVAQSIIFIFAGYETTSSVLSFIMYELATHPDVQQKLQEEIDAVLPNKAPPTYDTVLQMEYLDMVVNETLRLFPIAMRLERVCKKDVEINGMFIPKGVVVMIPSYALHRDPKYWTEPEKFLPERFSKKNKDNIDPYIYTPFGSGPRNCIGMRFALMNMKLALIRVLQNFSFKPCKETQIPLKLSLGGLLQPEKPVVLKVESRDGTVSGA
In the case of `CN1CCCCC1=NCCCn1cnc2c1c(=O)n(C)c(=O)n2C`, the AC50 is reported as “inactive”.
Work on `CCOc1ccc(C(C)=O)cc1N1C(=O)C2C3C=CC(O3)C2C1=O` (configuration not stated) yielded an activity, negative = inhibition of -20.8% [at 11.4 µM].
In the case of `c1ccc(SCCc2ccncc2)cc1`, the AC50 is reported as 2.51 µM (active).
For `c1ccc2[nH]c(NC3=NCCC3)nc2c1`, the AC50 was “inactive”.
In the case of `O=C(c1csnn1)N1CCC2(CC1)CN(c1ccccc1)C2`, the AC50 is reported as “inactive”.
With `Cc1ccccc1-c1ccc2ncnc(N3CCN(C)CC3)c2c1` the AC50 was 3.98 µM (active).
`CC(=O)NCCNc1cc(-c2ccccc2CN(C)C)ncn1` was tested, and the AC50 was “inactive”.
With `CN(C)CCCNC(=O)c1cc2c3ccccc3n(C)c2s1` the AC50 was “inactive”.
With `CCOC(=O)C1(C(=O)O)NC(=O)CC1c1ccccc1` (configuration not stated) the AC50 was “inactive”.
`CCCn1c2c(c(O)c(C(=O)NCc3ccccc3)c1=O)CCCC2` was tested, and the AC50 was 17.8 µM (active).
Work on `O=C(NCCCN1CCN(c2cccc(Cl)c2)CC1)C1CCC(=O)N1Cc1ccccc1Cl` (configuration not stated) yielded an activity, negative = inhibition of -7.41% [at 2.29 µM].
In the case of `CN(C(=O)Cn1nnc(-c2cccc(C(F)(F)F)c2)n1)C1CCCCC1`, the AC50 is reported as “inactive”.
`CC(=O)c1cnc2cc(C)nn2c1C` was tested, and the AC50 was “inactive”.
With `CCOC(=O)N/N=C1/C[C@@H](O)[C@@H](O)[C@@H]2[C@@H]3C(=O)N(c4cccc(Oc5ccccc5)c4)C(=O)[C@H]3CC[C@@H]12` the activity, negative = inhibition was -28.7% [at 11.4 µM].
With `CN(C)c1ccc(-c2ccc3ncnc(-n4ccnc4)c3c2)cc1` the AC50 was 1 µM (active).
`CCc1ccc(N(C(=O)c2snc(C(N)=O)c2N)C(C(=O)NCCC(C)C)c2c[nH]c3ccccc23)cc1` (configuration not stated) was tested, and the AC50 was 3.98 µM (active).
With `COc1cccc(Cn2c(=O)c(-c3cn(C)c4ccccc34)nc3cnc(N4CCOCC4)nc32)c1` the AC50 was “inactive”.
In the case of `CN=C1N[C@H](c2ccccc2)N(c2ccccc2)S1`, the AC50 is reported as 31.6 µM (active).
In the case of `COCC(=O)N1CCC2(CC1)CN(Cc1cc(C(F)(F)F)cc(C(F)(F)F)c1)C2`, the AC50 is reported as “inactive”.
`N[C@@H](CO)C(=O)O` was tested, and the AC50 was “inactive”.
With `Cc1ccc(=O)n(-c2ccccc2)c1` the AC50 was “inactive”.
In the case of `CCc1ccc2[nH]c(O)c(N=Nc3nc(-c4ccccc4)cs3)c2c1`, the activity, negative = inhibition is reported as -16.3% [at 2.29 µM].
`CCCS(=O)(=O)N1CCCC(C(=O)NCCCN2CCN(c3ccc(F)cc3)CC2)C1` (configuration not stated) showed an activity, negative = inhibition of 14.9% [at 2.29 µM].
In the case of `Nc1nc(Nc2ccccc2)nc2c1ncn2[C@@H]1O[C@@H](CO)[C@H](O)[C@H]1O`, the AC50 is reported as “inactive”.
In the case of `O=C(Nc1nnc(SCc2c(Cl)cccc2Cl)s1)C1CCCO1` (configuration not stated), the AC50 is reported as 12.6 µM (active).
For `Cc1ccc(S(=O)(=O)N(C)c2cc(S(=O)(=O)N3CCC(C)CC3)c(C)cc2C)cc1`, the AC50 was 2.51 µM (active).
For `CC(=O)Nc1cccc(C(=O)OCc2ccc(C(=O)Oc3ccc(Cl)cc3)cc2)c1`, the AC50 was “inactive”.
`O=C(c1cc(-c2ccncc2)nc2ccccc12)N1CCN(c2ccc(N3CCOCC3)nn2)CC1` was tested, and the AC50 was 1.58 µM (active).
In the case of `O=C(Nc1ccc2c(c1)OCCO2)C1CCN(C(=O)c2ccccc2)CC1`, the AC50 is reported as “inactive”.
Molecule `COC(=O)Cn1c(=O)c2c(nc(Br)n2Cc2ccccc2Cl)n(C)c1=O` has an activity, negative = inhibition of -4.19% [at 2.29 µM].
With `COC(=O)[C@@]1(Cc2ccccc2)[C@H]2c3cc(C(=O)N4CCCC4)n(Cc4cccc5ccccc45)c3C[C@H]2CN1C(=O)c1ccccc1` the AC50 was 1.58 µM (active).
In the case of `Cc1ccccc1C(=O)Nc1cccc(NC(=S)NC(=O)c2cccs2)c1`, the AC50 is reported as 3.55 µM (active).
In the case of `COc1ccc(CNC(=O)Cc2csc(Nc3nc(=S)[nH]c4ccccc34)n2)cc1`, the AC50 is reported as 1.26 µM (active).
In the case of `CCC(=O)Nc1nonc1-c1nc2ccccc2n1N(C(=O)CC)C(=O)CC`, the AC50 is reported as 22.4 µM (active).
For `Cc1ccc(CNC(=O)Cc2csc(Nc3nc(=S)[nH]c4ccccc34)n2)cc1`, the AC50 was 1 µM (active).
For `COC(=O)c1c(C)[nH]c(C)c1C(=O)c1ccccc1Cc1ccccc1`, the AC50 was 1 µM (active).
`CC(C)CO/N=C1/C[C@@H](O)[C@@H](O)[C@@H]2[C@H]3C(=O)N(c4ccc(F)cc4F)C(=O)[C@@H]3CC[C@@H]12` showed an activity, negative = inhibition of 0.624% [at 11.4 µM].
`COCCn1c(=O)c(-c2cccc(C#N)c2)nc2cnc(OCc3ccccc3)nc21` was tested, and the AC50 was 10 µM (active).
Work on `Cc1ccc(S(=O)(=O)Oc2cc(N)c3c(n2)CCC3)cc1` yielded an activity, negative = inhibition of -14.1% [at 11.4 µM].
In the case of `CNc1ccc(Br)cc(C(=O)/C=C/c2ccc3c(c2)OCO3)c1=O`, the AC50 is reported as 11.2 µM (active).
`Cc1cc(NC(=O)NC(=O)c2ccc(F)cc2F)n[nH]1` was tested, and the AC50 was “inactive”.
Work on `Cc1ccc(C(=O)c2ccc(CC(=O)O)n2C)cc1` yielded an activity, negative = inhibition of -2.84% [at 25.6 µM].
For `CCOC(OCC)P(=O)(O)CCCNCc1ccc(Cl)c(Cl)c1`, the AC50 was “inactive”.
With `N#CCCn1c(=O)c(-c2ccc(F)cc2)nc2cnc(OCc3ccccc3)nc21` the AC50 was 15.8 µM (active).
For `N[C@H](CCC(=O)N[C@H](CSN=O)C(=O)NCC(=O)O)C(=O)O`, the AC50 was “inactive”.
Work on `S=c1nc[nH]c2c1ncn2Cc1ccco1` yielded an activity, negative = inhibition of -14.9% [at 11.4 µM].
With `CCN(/C=N/c1sc2c(c1C#N)CCCCC2)CC` the activity, negative = inhibition was -17.6% [at 2.29 µM].
